Screens (PubChem BioAssay)
M1 PAM parental – nonselective activator or artifact in parental CHO-K1 calcium assay; ATP EC20, Fluo-8 calcium fluorescence; 0% at ATP EC20, 100% at ATP max; activation, % at 3 µM; 360,000 tested, 0.02% active;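 active means activation above the run cutoff, the mean activation of all test compounds plus 3 SD, cut at about 40% in these data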;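 further: peak over basal fluorescence ratio in a 140 s read after ATP addition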
M1 ag parental – counter-screen for M1 agonists: effect in parental CHO-K1 cells; activation, % at 3 µM; Fluo-8 calcium fluorescence; scaled to maximal ATP response, vehicle zero; 360,000 tested, 0.48% active; AID 602248; in the data active means activation above about 15%;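 further: untransfected CHO-K1 host cells lacking M1 receptor as counterscreen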
M1 antag – antagonists of human M1 muscarinic receptor. P11229. CHO-K1 hM1, Fluo-8 calcium fluorescence, ACh EC80 antagonist. inhibition, % at 3 µM. 360,000 tested, 1.3% active. AID 588852;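 active means percent inhibition above its own plate's cutoff, namely the mean of that plate's compound wells plus 3 SD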;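 further: peak over basal fluorescence ratio during 140 s after agonist addition; 0% = ACh EC80 plus DMSO and 100% = DMSO alone without agonist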
Target sequence (P11229 whole entry, looked up): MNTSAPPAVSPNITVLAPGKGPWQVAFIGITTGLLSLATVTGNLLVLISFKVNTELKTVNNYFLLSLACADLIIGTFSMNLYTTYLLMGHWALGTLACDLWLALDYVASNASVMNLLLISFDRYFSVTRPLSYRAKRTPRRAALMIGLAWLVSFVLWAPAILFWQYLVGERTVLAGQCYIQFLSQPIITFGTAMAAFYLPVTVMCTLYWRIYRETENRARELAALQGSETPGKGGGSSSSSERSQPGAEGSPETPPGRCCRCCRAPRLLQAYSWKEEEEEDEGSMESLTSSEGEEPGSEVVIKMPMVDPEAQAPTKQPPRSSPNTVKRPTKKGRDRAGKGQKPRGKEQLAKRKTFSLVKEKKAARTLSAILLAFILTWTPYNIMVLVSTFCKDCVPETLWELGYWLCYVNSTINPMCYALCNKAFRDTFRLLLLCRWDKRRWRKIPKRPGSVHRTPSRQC
M1 ag – activates human CHRM1 receptor | 360,000 tested, 0.33% active | activation, % at 3 µM | P11229 | CHO-K1 hM1, Fluo-8 calcium fluorescence, agonist mode; 0% DMSO, 100% acetylcholine EC100;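 active means activation above the run's mean compound activation plus 3 SD, cut at about 16% in these data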;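 further: peak over basal fluorescence ratio within a 140 s kinetic read after compound addition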
CHO-K1 Ca antag – nonselective inhibitor or artifact in parental CHO-K1 cells | ATP-induced calcium, Fluo-8 fluorescence | inhibition, % at 3 µM | 360,000 tested, 0.6% active | AID 602250;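 active means inhibition above a per-plate cutoff, the plate's mean sample inhibition plus 3 SD, cut at about 24% in these data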;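 further: 0% = DMSO plus EC80 ATP and 100% = DMSO alone without ATP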
CHRM1 PAM – human CHRM1 positive allosteric modulation; activation, % at 3 µM; AID 588819; 360,000 tested, 0.088% active; CHO-K1 hM1, Fluo-8 calcium fluorescence, ACh EC20; 0% = ACh EC20, 100% = maximal ACh; P11229; in the data active means activation above about 19%, passing the limit was not always enough
Active calls of the source: *; · = no result shown; ! = a repeat was not active. Rows were chosen to be rich in hits. Some 2.3% of all compounds tested hit in one or more screens of this group.

SMILES	M1 PAM parental	M1 ag parental	M1 antag	M1 ag	CHO-K1 Ca antag	CHRM1 PAM
CN(C)CC#CCn1c2ccccc2c2ccccc21	18	2	15	-5	-8	-12
COC(=O)C1=C(c2cc3ccccc3o2)C[C@@H]2CC[C@H]1N2C	5	0	35*	-14	-5	-30
C[C@H]1CC[C@@H]2N(C1)C[C@H]1[C@@H]3C[C@H]4[C@@H](CC(=O)[C@H]5C[C@@H](O)CC[C@@]54C)[C@@H]3CC[C@H]1[C@]2(C)O	-5	0	86*	-10	-6	-28
CCN(CC(=O)Nc1ccc(C#N)c(Cl)c1)CC(=O)NC1CCS(=O)(=O)C1 (stereo unspecified)	-18	0	11	4	25*	10
CN(C)C1C(=O)C(C(N)=O)=C(O)C2(O)C(=O)C3=C(O)c4c(O)cccc4C(C)(O)C3CC12 (stereo unspecified)	-12	0	-9	6	28*	-5
CCCc1cc(=O)oc2cc(OCC(=O)N3CCN(Cc4ccc5c(c4)OCO5)CC3)ccc12	17	4	-11	-3	-13	1
CN1CCN(CCC(C#N)(c2ccccc2)c2ccccc2)CC1	10	1	99*	-6	3	-22
CCN1CCN(CC(c2ccccc2)c2ccccc2)CC1	2	1	100*	-9	-3	-30
CC(Cc1ccccc1Sc1ccccc1O)N(C)C (stereo unspecified)	7	2	98*	-4	5	-23
CCS(=O)(=O)NC(C)c1nnc2n1-c1ccc(Br)cc1C(c1ccccc1Cl)=NC2 (stereo unspecified)	-20	0	-3	-5	18	0
CN(C(=O)Cc1ccc(Cl)c(Cl)c1)C(CN1CCCC1)c1cccc(OCC(=O)O)c1 (stereo unspecified)	13	0	-23	-2	3	4
O=C(CCc1nnc2ccc(NCc3ccccc3Cl)nn12)N1CCC2(CC1)OCCO2	6	0	5	-5	3	3
COc1ccccc1NC(=O)COC(=O)c1cn(C)c2ccccc12	-20	1	9	-5	19	-6
Cc1ccc(C[n+]2c(-c3ccc(C)cc3)cc(-c3ccc(C)cc3)cc2-c2ccc(C)cc2)cc1	4	14	33*	2	17	-13
Cc1[nH]c2ccccc2c1CCN	-8	0	18	-1	29*	-4
CN1CCN(/N=C/c2c(O)n(Cc3ccc(F)cc3)c(=O)[nH]c2=O)CC1	-22	0	6	-2	1	-2
COc1ccc(NC(=O)c2cn(CCC#N)nc2-c2cccc(Br)c2)cc1	12	1	-9	-3	0	8
O=C(Cc1ccccc1F)N1CCN(CC(=O)N2CCCC2)CC1	11	1	-13	0	-12	5
O=C(Nc1ccc(F)cc1)N1Cc2ccccc2-n2nncc2C1	4	0	-15	-2	-10	6
CN(C)CC#CCC(O)(c1ccccc1)C1CCCC1 (stereo unspecified)	-10	0	99*	-7	25*	-28
c1ccc2c(c1)CN(Cc1ccc3c(c1)OCO3)Cc1cnnn1-2	0	0	-4	-7	27*	0
CCCC[N+]12CCC(CC1)C(=C(c1ccccc1)c1ccccc1)C2	-13	0	99*	-14	3	-26
CCC(C)c1cnc(CC(C)C)c(=O)n1O (stereo unspecified)	-4	0	-2	-4	11	1
COc1ccccc1C1=NCc2nnc(C)n2-c2ccc(Cl)cc21	-3	1	11	-6	31*	-4
O=[N+]([O-])c1ccc(N2CCCCCC2)c2nonc12	-20	162*	53*	145*	53*	-33
SMILES	M1 PAM parental	M1 ag parental	M1 antag	M1 ag	CHO-K1 Ca antag	CHRM1 PAM
C[N+]12CCC(CC1)C(C(O)(c1ccccc1)c1cccs1)C2 (stereo unspecified)	25	2	99*	-8	-13	-23
Cc1nc2ncnn2c(C)c1CCC(=O)N1CCC2(CC1)OCCO2	8	0	0	-2	4	0
CN(C)[C@@H]1C(=O)C(C(N)=O)=C(O)[C@@]2(O)C(=O)C3=C(O)c4c(O)cccc4[C@@](C)(O)C3[C@H](O)C12 (stereo partly specified)	-7	4	65	0	27*!	-27
OCc1cnc[nH]1	-7	0	-26	0	36*	-1
O=C(C1CC(=O)N(c2ccc(F)c(Cl)c2)C1)N1CCC2(CC1)OCCO2 (stereo unspecified)	7	0	3	-7	-9	0
O=P(Nc1ccccc1)(Nc1ccccc1)Oc1ccccc1	24	11	2	-4	-9	-3
O=c1[nH]c(=O)n(Cc2ccccc2)c(O)c1C=NCCN1CCNCC1	2	0	33*	-12	-13	-28
C[N+](C)(N)CCOC(=O)C(O)(c1ccccc1)C1CCCCC1 (stereo unspecified)	2	0	100*	-8	-7	-26
O=c1c2ccccc2nc(-c2ccc([N+](=O)[O-])cc2)n1-c1ccccc1	16	0	7	-5	-7	-1
CCOC(=O)C1(CCOc2ccccc2)CCN(C(C)CSC)CC1 (stereo unspecified)	24	4	3	-9	-15	-10
CC(CC(C#N)(c1ccccc1)c1ccccc1)N(C)C (stereo unspecified)	7	-1	102*	-14	-2	-35
C/C(Cl)=C/CC1(CN2CCCC2=O)C(=O)NC(=O)NC1=O	16	0	-6	-3	-8	8
COC(=O)C1=C(c2cc3ccccc3o2)C[C@@H]2CC[C@H]1N2C(=O)N1CCC(C)CC1	18	0	6	-6	-17	-5
CCOC(=O)[C@]12Cc3cc(Cl)ccc3[C@H]1N(C(C)C)C(=O)c1ccccc12	13	3	·	·	-3	·
C#C[C@@]1(O)CCC2C3CCC4=C/C(=N/OCC(=O)NC(CCC(N)=O)C(=O)O)CC[C@]4(C)C3CC[C@@]21C (stereo partly specified)	-18	1	16	-3	-1	-7
CN1CCC(N(C)c2nc(-c3ccc([N+](=O)[O-])cc3)nc3ccccc23)CC1	19	2	-3	-2	-11	-4
CCCCCN1C(=O)c2cc(OC)ccc2[C@@]2(C(=O)OCC)Cc3cc(Cl)ccc3[C@@H]12	13	3	·	·	-2	·
O=C1CC(c2cccnc2)=NN1c1ccc(Cl)cc1Cl	3	1	-9	-3	0	4
CC[N+](CC)(CC#CCO)CC#Cc1ccccc1	12	0	4	-15	-11	-14
Cc1ccsc1C(=O)C1CCCN(Cc2c(C)nn(C(C)C)c2C)C1 (stereo unspecified)	23	0	1	-14	5	-17
